# Laboratory results from PubChem BioAssay (NCI).
# “And” between values parts separate entries of the source, which are not always exact repeats. Identical values can stand only once. This is part of a sample that, as a whole, favours compounds with a hit. Of some 79,000 tested, about 15% had one in any assay. Some compounds were tested as several samples or in several runs, with calls that do not always agree. The source made the active and inactive calls. Rule as the data show it: active = growth inhibition above about 70%; inactive = the rest.
# Assays:
# [1] = NCI Yeast Anticancer Drug Screen. Data for the wt1 strain (AID 149);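 also: 0% = growth of vehicle-treated wt1 cultures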; conditions: S. cerevisiae wt1 strain (SPY 50644) growth inhibition, stronger effect = higher value
# Outline: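 Yeast wt1 strain exposed to compounds; growth inhibition measured relative to vehicle-treated controls.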
# [2] = NCI Yeast Anticancer Drug Screen. Data for the rad50EPP+ strain (AID 151);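 also: 0% = growth of vehicle-treated control cultures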; conditions: S. cerevisiae rad50 mutant strain, stronger effect = higher value
# Outline: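 Vehicle-normalised growth inhibition; rad50EPP+ yeast strain, altered in DNA damage repair, compound-treated.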
# [3] = NCI Yeast Anticancer Drug Screen. Data for the mgt1 strain (AID 153); conditions: S. cerevisiae mgt1 mutant growth inhibition, stronger effect = higher value
# Outline: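 Vehicle-normalized growth inhibition is determined in mgt1 yeast, a strain selected for a defined alteration in DNA repair or cell cycle control.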
# [4] = NCI Yeast Anticancer Drug Screen. Data for the rad50 strain (AID 155);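 also: 0% = growth of vehicle-only cultures of the same strain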; conditions: S. cerevisiae rad50 strain growth inhibition, stronger effect = higher value
# Outline: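 Yeast carrying a defined DNA repair defect were exposed to test compounds, and growth was compared with vehicle-treated controls to give percent inhibition.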
# [5] = NCI Yeast Anticancer Drug Screen. Data for the mec2-1 strain (AID 157); conditions: S. cerevisiae mec2-1 strain, stronger effect = higher value
# Outline: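 Mutant yeast (mec2-1) grown with compound; growth inhibition relative to vehicle control reported.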
# [6] = NCI Yeast Anticancer Drug Screen. Data for the rad14 strain (AID 159);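 also: 0% = growth of vehicle-treated control cultures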; conditions: S. cerevisiae rad14 strain growth inhibition, stronger effect = higher value
# Outline: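 Yeast cells carrying a defined DNA-repair defect were exposed to compounds, and growth inhibition was calculated relative to vehicle-treated control cultures.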
# [7] = NCI Yeast Anticancer Drug Screen. Data for the sgs1 mgt1 strain (AID 161);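 also: 0% = growth of cultures given vehicle only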; conditions: S. cerevisiae sgs1 mgt1 strain, stronger effect = higher value
# Outline: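 Yeast cells carrying a defined DNA-repair defect were exposed to test compounds. Growth inhibition was measured relative to vehicle-treated controls.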
# [8] = NCI Yeast Anticancer Drug Screen. Data for the CLN2oe strain (AID 163);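 also: 0% = growth of vehicle-only control cultures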; conditions: S. cerevisiae CLN2oe strain, stronger effect = higher value
# Outline: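 Compounds are applied to yeast harbouring a defined cell-cycle control change; reduced growth compared with vehicle-treated controls gives the value.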
# [9] = NCI Yeast Anticancer Drug Screen. Data for the cln2 rad14 strain (AID 165);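 also: 0% = growth equal to vehicle treated cultures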; conditions: S. cerevisiae cln2 rad14 strain, stronger effect = higher value
# Outline: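 Readout is yeast growth inhibition versus vehicle-treated controls, using a strain with cln2 and rad14 alterations exposed to compound.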
# [10] = NCI Yeast Anticancer Drug Screen. Data for the bub3 strain (AID 167); conditions: S. cerevisiae bub3 mutant strain, stronger effect = higher value
# Outline: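 Compounds were applied to a genetically altered yeast strain carrying a cell-cycle control defect. Growth inhibition was scored against vehicle-treated controls.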
# [11] = NCI Yeast Anticancer Drug Screen. Data for the wt2 strain (AID 169);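 also: 0% = growth of vehicle-treated yeast cultures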; conditions: S. cerevisiae wt2 strain growth inhibition, stronger effect = higher value
# Outline: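 Against vehicle-treated controls, the growth of yeast exposed to each compound was compared, and the inhibition was recorded.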
# [12] = NCI Yeast Anticancer Drug Screen. Data for the sgs1 strain (AID 173);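 also: 0% = growth of vehicle-only control cultures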; conditions: S. cerevisiae sgs1 mutant, stronger effect = higher value
# Outline: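 Each compound was added to cultures of the altered yeast strain. Growth was recorded, and inhibition was derived by comparison with vehicle controls.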
# [13] = NCI Yeast Anticancer Drug Screen. Data for the mlh1 rad18 strain (AID 175); conditions: S. cerevisiae mlh1 rad18 strain growth inhibition, stronger effect = higher value
# Outline: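 Genetically defined yeast (DNA repair-deficient) exposed to compounds; growth inhibition determined relative to vehicle.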
# [14] = NCI Yeast Anticancer Drug Screen. Data for the rad18 strain (AID 177); conditions: S. cerevisiae rad18 mutant growth inhibition, stronger effect = higher value
# Outline: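 Vehicle-treated cultures served as the baseline for scoring compound-induced growth inhibition in DNA-repair-mutant yeast.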
# [15] = NCI Yeast Anticancer Drug Screen. Data for the mlh1 strain (AID 171);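 also: 0% = growth of vehicle-treated control cultures of the same strain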; conditions: S. cerevisiae mlh1 strain growth inhibition, stronger effect = higher value
# Outline: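 Measured: yeast growth. Reference: vehicle-treated controls. Organism: strain with a defined alteration affecting DNA damage repair or cell cycle control, treated with compound.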
# [16] = at 5.0 µM (retest, dose inferred, filed as 0.5)
# [17] = at 50.0 µM (retest, dose inferred, filed as 5.0)
smiles,measurement,setting,value
Cc1nc2ccc(Br)cc2c(=O)n1-c1ccc(NC2OCC(O)C(O)C2O)cc1 (stereo unspecified),growth inhibition,[1]; at 1.2 µM,3% (inactive)
same,growth inhibition,[1]; at 3.7 µM,9% (inactive)
same,growth inhibition,[1]; at 11.0 µM,12% (inactive)
same,growth inhibition,[1]; at 33.0 µM,32% (inactive)
same,growth inhibition,[1]; at 100.0 µM,70% (active)
same,growth inhibition,[2]; at 1.2 µM,1% (inactive)
same,growth inhibition,[2]; at 3.7 µM,-1% (inactive)
same,growth inhibition,[2]; at 11.0 µM,-1% (inactive)
same,growth inhibition,[2]; at 33.0 µM,5% (inactive)
same,growth inhibition,[2]; at 100.0 µM,13% (inactive)
same,growth inhibition,[3]; at 1.2 µM,6% (inactive)
same,growth inhibition,[3]; at 3.7 µM,9% (inactive)
same,growth inhibition,[3]; at 11.0 µM,24% (inactive)
same,growth inhibition,[3]; at 33.0 µM,41% (inactive)
same,growth inhibition,[3]; at 100.0 µM,81% (active)
same,growth inhibition,[4]; at 1.2 µM,-3% (inactive)
same,growth inhibition,[4]; at 3.7 µM,17% (inactive)
same,growth inhibition,[4]; [16],11% (inactive)
same,growth inhibition,[4]; at 11.0 µM,14% (inactive)
same,growth inhibition,[4]; at 33.0 µM,53% (inactive)
same,growth inhibition,[4]; [17],0% (inactive)
same,growth inhibition,[4]; at 50.0 µM,62.1% (inactive) and 46.9% (inactive)
same,growth inhibition,[4]; at 100.0 µM,86% (active)
same,growth inhibition,[5]; at 1.2 µM,12% (inactive)
same,growth inhibition,[5]; at 3.7 µM,14% (inactive)
same,growth inhibition,[5]; [16],1% (inactive)
same,growth inhibition,[5]; at 11.0 µM,23% (inactive)
same,growth inhibition,[5]; at 33.0 µM,54% (inactive)
same,growth inhibition,[5]; [17],45% (inactive)
same,growth inhibition,[5]; at 50.0 µM,38.2% (inactive) and 56.2% (inactive)
same,growth inhibition,[5]; at 100.0 µM,90% (active)
same,growth inhibition,[6]; at 1.2 µM,4% (inactive)
same,growth inhibition,[6]; at 3.7 µM,5% (inactive)
same,growth inhibition,[6]; at 11.0 µM,14% (inactive)
same,growth inhibition,[6]; at 33.0 µM,32% (inactive)
same,growth inhibition,[6]; at 100.0 µM,79% (active)
same,growth inhibition,[7]; [16],-3% (inactive)
same,growth inhibition,[7]; [17],34% (inactive)
same,growth inhibition,[7]; at 50.0 µM,64% (inactive) and 0.15% (inactive)
same,growth inhibition,[8]; at 1.2 µM,5% (inactive)
same,growth inhibition,[8]; at 3.7 µM,11% (inactive)
same,growth inhibition,[8]; at 11.0 µM,14% (inactive)
same,growth inhibition,[8]; at 33.0 µM,39% (inactive)
same,growth inhibition,[8]; at 100.0 µM,48% (inactive)
same,growth inhibition,[9]; [16],-3% (inactive)
same,growth inhibition,[9]; [17],53% (inactive)
same,growth inhibition,[9]; at 50.0 µM,-15.2% (inactive) and 12.8% (inactive)
same,growth inhibition,[10]; at 1.2 µM,4% (inactive)
same,growth inhibition,[10]; at 3.7 µM,8% (inactive)
same,growth inhibition,[10]; [16],7% (inactive)
same,growth inhibition,[10]; at 11.0 µM,17% (inactive)
same,growth inhibition,[10]; at 33.0 µM,49% (inactive)
same,growth inhibition,[10]; [17],60% (inactive)
same,growth inhibition,[10]; at 50.0 µM,73.2% (active) and -5.1% (inactive)
same,growth inhibition,[10]; at 100.0 µM,90% (active)
same,growth inhibition,[11]; at 1.2 µM,1% (inactive)
same,growth inhibition,[11]; at 3.7 µM,4% (inactive)
same,growth inhibition,[11]; at 11.0 µM,14% (inactive)
same,growth inhibition,[11]; at 33.0 µM,43% (inactive)
same,growth inhibition,[11]; at 100.0 µM,86% (active)
same,growth inhibition,[12]; at 1.2 µM,6% (inactive)
same,growth inhibition,[12]; at 3.7 µM,12% (inactive)
same,growth inhibition,[12]; at 11.0 µM,25% (inactive)
same,growth inhibition,[12]; at 33.0 µM,61% (inactive)
same,growth inhibition,[12]; at 100.0 µM,89% (active)
same,growth inhibition,[13]; [16],-38% (inactive)
same,growth inhibition,[13]; [17],79% (active)
same,growth inhibition,[13]; at 50.0 µM,62.4% (inactive) and 13.8% (inactive)
same,growth inhibition,[14]; at 1.2 µM,4% (inactive)
same,growth inhibition,[14]; at 3.7 µM,6% (inactive)
same,growth inhibition,[14]; at 11.0 µM,18% (inactive)
same,growth inhibition,[14]; at 33.0 µM,55% (inactive)
same,growth inhibition,[14]; at 100.0 µM,91% (active)
CCOC(=O)c1[nH]c2cccc3c2c1CC(Br)C3=O (stereo unspecified),growth inhibition,[1]; at 1.2 µM,-23% (inactive)
same,growth inhibition,[1]; at 3.7 µM,-5% (inactive)
same,growth inhibition,[1]; at 11.0 µM,-3% (inactive)
same,growth inhibition,[1]; at 33.0 µM,19% (inactive)
same,growth inhibition,[1]; at 100.0 µM,60% (inactive)
same,growth inhibition,[2]; at 1.2 µM,-31% (inactive)
same,growth inhibition,[2]; at 3.7 µM,-1% (inactive)
same,growth inhibition,[2]; at 11.0 µM,-12% (inactive)
same,growth inhibition,[2]; at 33.0 µM,34% (inactive)
same,growth inhibition,[2]; at 100.0 µM,62% (inactive)
same,growth inhibition,[3]; at 1.2 µM,-33% (inactive)
same,growth inhibition,[3]; at 3.7 µM,0% (inactive)
same,growth inhibition,[3]; at 11.0 µM,-4% (inactive)
same,growth inhibition,[3]; at 33.0 µM,67% (inactive)
same,growth inhibition,[3]; at 100.0 µM,88% (active)
same,growth inhibition,[4]; at 1.2 µM,-15% (inactive)
same,growth inhibition,[4]; at 3.7 µM,-34% (inactive)
same,growth inhibition,[4]; [16],45% (inactive)
same,growth inhibition,[4]; at 11.0 µM,-12% (inactive)
same,growth inhibition,[4]; at 33.0 µM,57% (inactive)
same,growth inhibition,[4]; [17],92% (active)
same,growth inhibition,[4]; at 50.0 µM,89.8% (active)
same,growth inhibition,[4]; at 100.0 µM,76% (active)
same,growth inhibition,[5]; at 1.2 µM,-6% (inactive)
same,growth inhibition,[5]; at 3.7 µM,3% (inactive)
same,growth inhibition,[5]; [16],46% (inactive)
same,growth inhibition,[5]; at 11.0 µM,14% (inactive)
same,growth inhibition,[5]; at 33.0 µM,80% (active)
same,growth inhibition,[5]; [17],96% (active)
same,growth inhibition,[5]; at 50.0 µM,91.3% (active)
same,growth inhibition,[5]; at 100.0 µM,87% (active)
same,growth inhibition,[6]; at 1.2 µM,0% (inactive)
same,growth inhibition,[6]; at 3.7 µM,-8% (inactive)
same,growth inhibition,[6]; at 11.0 µM,-9% (inactive)
same,growth inhibition,[6]; at 33.0 µM,4% (inactive)
same,growth inhibition,[6]; at 100.0 µM,58% (inactive)
same,growth inhibition,[7]; [16],66% (inactive)
same,growth inhibition,[7]; [17],96% (active)
same,growth inhibition,[7]; at 50.0 µM,83.3% (active)
same,growth inhibition,[8]; at 1.2 µM,-48% (inactive)
same,growth inhibition,[8]; at 3.7 µM,-44% (inactive)
same,growth inhibition,[8]; at 11.0 µM,-69% (inactive)
same,growth inhibition,[8]; at 33.0 µM,-39% (inactive)
same,growth inhibition,[8]; at 100.0 µM,67% (inactive)
same,growth inhibition,[9]; [16],6% (inactive)
same,growth inhibition,[9]; [17],60% (inactive)
same,growth inhibition,[9]; at 50.0 µM,50.6% (inactive)
same,growth inhibition,[10]; at 1.2 µM,-46% (inactive)
same,growth inhibition,[10]; at 3.7 µM,-39% (inactive)
same,growth inhibition,[10]; [16],56% (inactive)
same,growth inhibition,[10]; at 11.0 µM,-29% (inactive)
same,growth inhibition,[10]; at 33.0 µM,32% (inactive)
same,growth inhibition,[10]; [17],93% (active)
same,growth inhibition,[10]; at 50.0 µM,76% (active)
same,growth inhibition,[10]; at 100.0 µM,78% (active)
same,growth inhibition,[11]; at 1.2 µM,-28% (inactive)
same,growth inhibition,[11]; at 3.7 µM,2% (inactive)
same,growth inhibition,[11]; at 11.0 µM,81% (active)
same,growth inhibition,[11]; at 33.0 µM,97% (active)
same,growth inhibition,[11]; at 100.0 µM,97% (active)
same,growth inhibition,[15]; at 1.2 µM,-27% (inactive)
same,growth inhibition,[15]; at 3.7 µM,-19% (inactive)
same,growth inhibition,[15]; at 11.0 µM,-11% (inactive)
same,growth inhibition,[15]; at 33.0 µM,53% (inactive)
same,growth inhibition,[15]; at 100.0 µM,83% (active)
same,growth inhibition,[13]; [16],82% (active)
same,growth inhibition,[13]; [17],96% (active)
same,growth inhibition,[13]; at 50.0 µM,89.4% (active)
same,growth inhibition,[14]; at 1.2 µM,-39% (inactive)
same,growth inhibition,[14]; at 3.7 µM,-22% (inactive)
same,growth inhibition,[14]; at 11.0 µM,2% (inactive)
same,growth inhibition,[14]; at 33.0 µM,74% (active)
same,growth inhibition,[14]; at 100.0 µM,89% (active)
